Consider 13 molecules from PubChem BioAssay (NCI).

About 83,000 compounds went through this panel and 20% of them were active in at least one assay; those are over-represented in the sample as a whole.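 Percent growth is the endpoint: 0 to 100 indicates growth inhibition (40 means 60% inhibition), 0 means no net growth, and negative values indicate cell death.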 Unmarked numbers belong to inactive results. The source made the active and inactive calls. How the source made its calls: active means growth percent below 10; inactive means the rest.

The test system of the test is HL-60(TB) leukemia. Nature of the test: NCI-60 one-dose screen, 48 h (100 = growth as untreated, 0 = no growth, -100 = all killed). As to conditions: 10 µM unless noted.
Turning to `CCc1cc2c(cc1Cl)nc1c(=O)[nH]c(=O)nc-1n2CCOCC(C)(C)C`, the growth was 82%.
For `CC(C)(C)Nc1nc2c(OCCc3ccccc3)cccn2c1-c1ccc(O)cc1` the value was -9.89% (active).
Under `CCOC(=O)c1c(Nc2ccccc2)nn2c(-c3ccco3)c(C#N)cnc12` stands 110%.
In the case of `CC(C)(C)Nc1nc2c(OCCc3ccccc3)cccn2c1-c1ccccc1Cl`, the growth was -31.6% (active).
With `N#Cc1nc(-c2ccccc2)oc1S(N)(=O)=O`, the growth was 27.1%.
Under `COc1ccc(/C=N/Nc2nc(Nc3ccccc3)nc(Nc3ccc(S(N)(=O)=O)cc3)n2)cc1` stands 83.8%; under `CC(C)(C)c1cc(NC(=O)Nc2ccc(-c3cn4c5c(sc4n3)CCc3c[nH]cc3-5)cc2)no1`, 9.58% (active); under `O=C1C2=C(C(=O)c3c(O)cccc31)C(c1ccco1)c1sc(=O)[nH]c1S2` (stereo not drawn), -17.6% (active).
For `NS(=O)(=O)c1cccc(Nc2nc(SCC(=O)c3ccc(Cl)cc3)nc3c2CCC3)c1` the value was 111%; for `O=C1Nc2ccccc2/C1=C/c1ccc(OCC(=O)c2ccccc2)cc1`, 105%; for `O=C(Nc1ccc(Cl)c(C(F)(F)F)c1)Nc1ccc2c(ccn2C(=O)c2cccc(F)c2)c1`, 24.7%.
Under `N#C/C(=N\Nc1ccc(F)cc1)C(=O)Nc1cc(-c2ccccc2)nn1-c1ccccc1` stands 3.54% (active); under `CC1OC(O[C@@H]2[C@H](O)C(CO)OC(O[C@H]3COC(O[C@H]4CC[C@]5(C)[C@H]6CC[C@]78OC[C@@]9(CCC(C)(C)C[C@H]97)[C@H](O)C[C@@]8(C)[C@]6(C)CC[C@H]5C4(C)C)[C@@H](OC4OC(CO)[C@@H](O)[C@@H](O)[C@@H]4O)[C@@H]3O)[C@H]2OC2OC[C@@H](O)[C@@H](O)[C@@H]2O)[C@@H](O)[C@@H](O)[C@H]1O` (stereo partly drawn), -61.4% (active).
